From PubChem BioAssay AID485313 (National Center for Advancing Translational Sciences (NCATS), 2010)
Screen size: about 320,000 compounds; about 7,600 (2.4%) were called active. Another 3% or so got no clear call; they are omitted. Calls come from the whole dose curve; as a rule, active = well fitted activation curve with a large enough effect; inconclusive = small, poorly fitted or top-dose-only effect; inactive = no such curve, though single readings can be large or run the other way. What follows is part of a selection rich in actives, with near analogues and random picks from the rest.

Experiment: qHTS Assay for NPC1 Promoter Activators; note: nearly all actives have a fitted effect of over 60% in size;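 for activation: reporter is driven by a mutant NPC1 promoter; % of control where 0% means no effect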
Details: Huh7 NPC1 promoter luciferase reporter, 24 h; series mostly up to 9.22 µM
Method in brief: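 Readout is luciferase luminescence, reflecting NPC1 promoter activation in stably transfected Huh7 cells after 24 h compound exposure at 37 °C in reduced-serum medium with 10% FBS.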
Potency is the fitted concentration of half-maximal effect.

Potency, active:
N#Cc1c(NC(=O)C2CCCO2)sc2c1CCCCC2 (centres undefined) 3550 nM
CN(C(=O)c1ccccn1)c1nnc(-c2ccccn2)s1 2510 nM
COc1ccc(-c2nnc(SCC(=O)c3cccs3)o2)c(OC)c1 2240 nM
O=c1c2cc(-c3ccccc3)sc2nc2n1N=C(c1cccs1)CS2 3160 nM
Cc1ccc(OCC(=O)Nc2ccc(-c3nnc(-c4ccco4)o3)cc2)cc1 2820 nM
O=C(Nc1ccc2oc(-c3ccc4ccccc4c3)nc2c1)c1cccs1 891 nM
CCN(CC)CCN1C(=O)C(=O)/C(=C(/O)c2cnn(-c3ccccc3)c2C)C1c1cccs1 (centres undefined) 3980 nM
COCCn1c(C)cc(C2=NNC(=Nc3ccc(F)cc3)SC2)c1C 2510 nM
CCc1ccc(NC2Nc3cc(C)nn3S2)cc1 (centres undefined) 2820 nM

Potency, inactive:
C[C@@H]1NC(=O)[C@@]2(C)[C@@H](c3ccccc3)[C@H]3COc4ccccc4[C@@H]3N2C1=O
O=C1Cc2cc(S(=O)(=O)Nc3cccc(F)c3)ccc2N1
O=C1C=C(c2cccc(Cl)c2)C[C@@H](c2ccc(F)cc2)C1
Cc1ccc(OCCC(=O)Nc2ccc(S(=O)(=O)Nc3nccs3)cc2)cc1
COc1ccc(OC)c(-c2csc(-c3cccs3)n2)c1
COc1ccccc1CNC(=O)CCCN1C(=O)NC2(CCCC2)C1=O
Cc1ccc2c(CN3CCN(S(=O)(=O)c4ccccc4C(F)(F)F)CC3)cc(=O)oc2c1
CCCCc1ccc(NS(=O)(=O)c2cccc(C(=O)N3CCCN(C)CC3)c2)cc1
O=S(=O)(Nc1ccc(-n2cnnn2)cc1)c1ccc(Cl)cc1
Cn1nc(-c2ccccc2)c2cc([N+](=O)[O-])ccc21
O=C(COc1ccccc1Cl)N1N=C(c2cccs2)CC1c1ccco1 (centres undefined)
O=C(O[C@@H]1[C@H](Cc2ccccc2)NS(=O)(=O)[C@H]2C[C@@H]3C=C[C@]12O3)c1ccccc1Br
Cn1nc(-c2ccccc2)c(-c2nc(-c3ccc(Cl)cc3)no2)c1Cl
Cc1ccc(S(=O)(=O)N(C)CC(=O)NCC(c2ccc(F)cc2)N2CCOCC2)cc1 (centres undefined)
Cc1nc(-c2ccc([N+](=O)[O-])cc2)c(-c2ccccc2)o1
Cc1cccc(NC(=O)Nc2ccc(OCc3ccccc3)cc2)n1
CC(=O)Nc1ccc(NC(=O)CCN2C(=O)C3CC=CCC3C2=O)cc1 (centres undefined)
Cc1occc1-c1nnc(SCC(=O)NC2(C#N)CCCC2)n1C
O=C(Nc1cccnc1)c1cc(Cl)ccc1Cl
O=C(CN1CCN(C2CCS(=O)(=O)C2)CC1)N1N=C(c2ccc(Cl)cc2)CC1c1ccco1 (centres undefined)
C=C1CCC(N(O)c2cc(C)on2)C(=C)CCC2C1CC2(C)C (centres undefined)
COC(=O)c1ccc(C23CC4(C2)[C@H](CN(Cc2cccnc2)[C@@H]4c2ccccc2)C3c2ccc(Cl)nc2)cc1 (some centres undefined)
CS(=O)(=O)n1nc(-c2ccccc2)nc1NCc1ccco1
CCn1ccnc1CN(C)C(=O)c1cc(COc2ccc(-n3cncn3)cc2)on1
CCOCCn1[nH]c2ccccc2c1=O
COc1cc(OC)c(N2CC(C(=O)Nc3cc(Cl)ccc3N3CCOCC3)CC2=O)cc1Cl (centres undefined)
COc1ccc(OC)c(-c2csc(NC(=O)COC(=O)C3CC3)n2)c1
COc1ccc(S(=O)(=O)Nc2cc(C)on2)cc1NC(C)=O
CCOC(=O)c1c(NC(=O)/C=C/c2ccco2)sc(C)c1C
COc1cccc(-c2ccc3c(c2)S(=O)(=O)c2cccc(C(=O)O)c2C3=O)c1OC
Cc1ccc(-c2noc(CSc3nnc(-c4cccs4)n3C)n2)cc1
Nc1ncnc2c1c(I)cn2[C@@H]1C[C@H](N)[C@@H](O)[C@H]1O
CC1CCCN(C(=O)c2cc(-c3ccco3)nc3ccccc23)C1 (centres undefined)
COc1ccc(S(=O)(=O)N2CCOCC2)cc1NC(=O)CSc1cc(C)ccc1C
NS(=O)(=O)c1ccc(CCNC(=O)COC(=O)COc2cccc(C(F)(F)F)c2)cc1
CCN1C(=O)[C@@H]2[C@@H](c3ccc(-c4cccc(Cl)c4)cc3)N3CCC[C@@]3(C(=O)OC)[C@@H]2C1=O
COc1ccc(OC)c(S(=O)(=O)n2c([N+](=O)[O-])cnc2C)c1
Cc1ccc(CNC(=O)CC(NC(=O)c2ccccc2)c2ccccc2)cc1 (centres undefined)

activation, inactive:
COc1ccc2c3c(c(=O)oc2c1)C1O[C@](CCCCN2C(=O)c4ccccc4C2=O)(Cc2c1ccc1ccccc21)O3 -3.07% [at 1.84 µM]
COc1ccc(C(=O)N2CCN(c3ncccn3)CC2)cc1S(=O)(=O)N1CCOCC1 -2.21% [at 1.84 µM]
